# Assay outcomes (PubChem BioAssay)
# KDM4E inh = inhibitors of human JMJD2E histone demethylase; B2RXH2; AID 2147; 230,000 tested, 1.6% active; JMJD2E catalytic domain, FDH-coupled NADH fluorescence (FDH is formaldehyde dehydrogenase); Potency, µM (doses to about 57.1 µM), for the others: top-dose activity change, negative = inhibition, most hits filed as inhibitors; active means well fitted inhibition curve with a large enough effect, not every such curve was filed as active; inconclusive means small, poorly fitted or top-dose-only effect, or another doubt; inactive means no such curve, though single readings can be large or run the other way;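 further: potency means the concentration at half of the fitted maximal effect; 0% = wells with enzyme and -100% = buffer wells without enzyme; nearly all actives have a fitted effect of over 50% in size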
# Target sequence (B2RXH2 1-337 limits assumed): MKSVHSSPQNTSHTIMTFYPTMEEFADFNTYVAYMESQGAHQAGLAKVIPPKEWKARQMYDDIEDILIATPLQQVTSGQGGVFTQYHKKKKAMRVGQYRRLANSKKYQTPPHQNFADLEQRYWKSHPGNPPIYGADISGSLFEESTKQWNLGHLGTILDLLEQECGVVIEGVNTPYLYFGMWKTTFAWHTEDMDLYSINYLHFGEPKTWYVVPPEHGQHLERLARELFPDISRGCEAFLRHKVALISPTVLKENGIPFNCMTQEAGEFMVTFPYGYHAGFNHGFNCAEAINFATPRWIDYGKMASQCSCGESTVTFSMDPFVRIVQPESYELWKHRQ
# ALDH1A1 inh = ALDH1A1 (human) enzyme inhibition. AID 1030. Potency, µM (titrated, usually from 75.3 µM), without a hit: top-dose activity, negative = inhibition, usual class: inhibitors. 220,000 tested, 7.3% active. Purified ALDH1A1, NADH fluorescence, propionaldehyde substrate. P00352; active means well fitted inhibition curve with a large enough effect, not every such curve was filed as active; inconclusive means small, poorly fitted or top-dose-only effect, or another doubt; inactive means no such curve, though single readings can be large or run the other way;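 further: potency means the concentration at half of the fitted maximal effect; plate controls were no enzyme wells and a reference inhibitor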
# HPGD inh = inhibitors of human 15-hydroxyprostaglandin dehydrogenase (HPGD) | P15428 | purified HPGD, NADH fluorescence kinetic, PGE2 substrate | Potency, µM, for the others: top-dose activity change, negative = inhibition, hits mostly inhibitors | 150,000 tested, 4.3% active; active means well fitted inhibition curve with a large enough effect, not every such curve was filed as active; inconclusive means small, poorly fitted or top-dose-only effect, or another doubt; inactive means no such curve, though single readings can be large or run the other way; further: potency means the concentration at half of the fitted maximal effect; on the % scale 0 is the no-effect control and ±100 the full control effect
# Target sequence (P15428 whole entry, looked up): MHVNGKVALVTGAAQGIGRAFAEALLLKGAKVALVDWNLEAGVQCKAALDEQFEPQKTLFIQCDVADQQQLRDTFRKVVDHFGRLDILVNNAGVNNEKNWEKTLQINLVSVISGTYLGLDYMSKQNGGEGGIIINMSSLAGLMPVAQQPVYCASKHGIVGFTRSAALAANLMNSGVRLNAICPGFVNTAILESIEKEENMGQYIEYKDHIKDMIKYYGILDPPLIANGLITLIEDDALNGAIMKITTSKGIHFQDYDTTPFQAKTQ
#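 20 nM HPGD preincubated 15 min at room temperature with compound in 50 mM Tris-HCl pH 8, 0.01% Tween 20. Started with 1 mM NAD+ and 30 uM prostaglandin E2; NADH fluorescence (360/450 nm) read 5 times over 30-s intervals, last minus first.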
# HTT aggregate = reduces HttQ103-GFP aggregates in PC12 cells. PC12 HttQ103-GFP aggregates, Acumen cytometry, 40 h. Potency, µM (top dose mostly 46.1 µM), for inactives: top-dose activity change, negative = inhibition, usual class: inhibitors. 220,000 tested, 1.1% active; further: potency means the concentration at half of the fitted maximal effect; on the % scale 0 is the no-effect control and ±100 the full control effect; nearly all actives have a fitted effect of over 60% in size
#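 Huntingtin Q103 exon 1–GFP aggregates in induced PC12 cells (100 nM tebufenozide) were quantified by cytometry from lysates, with compounds dosed in titration.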
# CBFb-RUNX1 inh = CBF-beta/RUNX1 interaction disruption; Potency, µM (titrated, usually from 59.8 µM), for the others: top-dose activity, negative = inhibition, usual class: inhibitors; 230,000 tested, under 10 active; Q01196+Q13951; AlphaScreen CBFb-His/RUNX1-biotin binding, biochemical; further: % of control where 0% means no effect
#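 Bead-based AlphaScreen assay; binding partners His-tagged CBF-beta and biotinylated RUNX1 at 30 nM each. Compound exposure 15 min after a 20-min protein preincubation; bead step 90 min; all steps at room temperature.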
# HTT cytoprotect = Huntington cell model cytoprotection by ATP luminescence; AID 1471; Potency, µM (top dose mostly 56.4 µM), without a hit: cytoprotection (ATP increase), actives largely listed as activators; PC12 HTT-Q103 induced, cytoprotection, ATP luminescence, 40 h; 230,000 tested, 0.14% active; further: potency means the concentration at half of the fitted maximal effect; % of control where 0% means no effect; nearly all actives have a fitted effect of over 45% in size
#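 Huntington model: PC12 line, ecdysone-inducible HTTQ103 exon1–GFP, tebufenozide 100 nM. Test articles in a dose series. Endpoint luminescence from cellular ATP.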
# The depositor's hits bear a star; ? = inconclusive; / = no result given; [ ] = another dose, or the depositor's remark. This is a sample that favours compounds with a hit; in the whole collection about 9.8% have one here. Unless noted, the call rests on the fitted dose curve; in most records, active means well fitted curve in the direction sought with a large enough effect; inconclusive means small, poorly fitted or top-dose-only effect, or another doubt; inactive means no such curve, though single readings can be large; an effect the other way counts as inactive or inconclusive.
SMILES,KDM4E inh,ALDH1A1 inh,HPGD inh,HTT aggregate,CBFb-RUNX1 inh,HTT cytoprotect
CC(=O)Oc1ccc2c(c1)Oc1cc(OC(C)=O)ccc1C21OC(=O)c2ccccc21,2%,?,-19%,0.32µM*,3%,14%[10 µM]
CC(C)(C)C(=O)NC(=S)N1CCc2ccccc21,2%,11µM*,/,-3%,-21%,-17%
COc1cccc(-n2c(SCc3ccccn3)nc3c(c2=O)SCC3)c1,4%,-2%,/,15%,-3%,-6%
Cc1ccc(/C=C/C(=O)N2CC(C)CC(C)C2)o1 (stereo not drawn),5%,10µM*,?,20%,-4%,-7%
COc1ccc(N2C(S)=C(C#N)C(=O)NC23CCCCC3)cc1,2%,?,/,2%[9.22 µM],0%,-16%[10 µM]
Cc1c(-c2ccccc2)sc(Br)c1C(=O)N1CCOCC1,3%,13%,1.6µM*,-13%,-5%,-11%
Cn1ncnc1SCc1cn2cccnc2n1,?,?,/,-4%,6%,-41%
O=CNCCCc1nc2ccccc2n1Cc1ccccc1,-1%,22µM*,-6%,7%,0%,-17%
Cc1ccc(-n2c([S-])c(C(=O)NC(C)c3ccccc3)[n+]3ccccc23)cc1 (stereo not drawn),2%,3.2µM*,/,-5%,-1%,4%
COc1ccccc1C(=O)NC(=O)Nc1nc(-c2ccccc2)cc(C(F)(F)F)n1,?,/,/,-9%[9.22 µM],17%,-18%[10 µM]
Cc1sc(NC(=O)CSc2nnnn2C2CCCC2)c(C#N)c1C,2%,?,/,3%,18%,6%[10 µM]
O=S(=O)(c1ccccc1)c1nc(-c2ccco2)oc1NCCN1CCOCC1,-23%,14µM*,-18%,-4%,2%,-13%[10 µM]
Cc1ccccc1-n1c(SCC(=O)N2CCCC2)nnc1-c1ccccn1,-4%,-18%,?,0%,-11%,4%[10 µM]
O=C(NCCc1c[nH]c2ccccc12)C1CCN(c2nnc(N3CCCC3=O)s2)CC1,0%,0.32µM*,-6%,1%,0%,-6%
O=C(O)Cc1sc(NCc2ccco2)nc1-c1ccccc1,-26%,3.5µM*,/,10%[9.22 µM],-15%,11%[10 µM]
CC1CCN(C(=O)c2ccc(CSc3nc4ccncc4n3Cc3ccc(F)cc3)cc2)CC1,-17%,-8%,0.79µM*,?,-5%[2.36 µM],/
Cc1ccc(C)c(N(CC(=O)NCCSCc2ccco2)S(C)(=O)=O)c1,-18%,3.5µM*,-14%,14%,-13%,-9%[10 µM]
COCCN1C(=O)N[C@@H](c2cccc(C(F)(F)F)c2)[C@H](C(C)=O)[C@H]1C,-9%[11.4 µM],7%[13.5 µM],-6%,/,1%[13.1 µM],-25%[10 µM]
N#C/C(=C\c1ccc(N2CCOCC2)o1)c1ccccc1,?,11µM*,?,?,?,8%
C=CCn1c(SCC(=O)c2ccc(NS(=O)(=O)c3ccccc3)cc2)nnc1-c1cccs1,-15%,?,?,13%,-1%,-18%
CCC1CCc2c(sc(NC(=O)C3CC=CCC3C(=O)O)c2C#N)C1 (stereo not drawn),-3%,1.8µM*,32µM*,-14%,-3%,/
O=c1[nH]c(SCc2ccc(Cl)cc2)nc2c1CCC2,-13%,-5%,4.5µM*,-6%,14%,-12%
O=C(Cn1cc([N+](=O)[O-])cn1)Nc1nccs1,-14%,10%,/,-11%[9.22 µM],5%,0%[10 µM]
Cc1ccnc(N2C(=O)c3cccc4c([N+](=O)[O-])ccc(c34)C2=O)c1,-28%,-8%,-22%,18µM*,6%,-2%[10 µM]
CN1CC[C@@]23c4ccccc4N[C@H]1[C@]21CCN(C)[C@@H]3Nc2ccccc21,1%[25.5 µM],12%[20.9 µM],2%,/,1%[21.7 µM],1%[40.3 µM]
SMILES,KDM4E inh,ALDH1A1 inh,HPGD inh,HTT aggregate,CBFb-RUNX1 inh,HTT cytoprotect
CCCCCCCCCCCCCCC[C@@H](O)[C@@H](N)CO,-3%,2%,-7%,/,?,11%
COc1ccc2c(C=O)cn(C)c2c1,-9%,2.2µM*,/,-11%[9.22 µM],6%,-10%[10 µM]
CCc1cc(-c2n[nH]c(=S)n2Cc2ccccc2)cs1,-22%,5.6µM*,14µM*,4%,0%,-16%
CCOc1cc(C2c3c(oc4ccccc4c3=O)C(=O)N2c2nccs2)ccc1O (stereo not drawn),0%,/,/,-32%[9.22 µM],0%,-21%[10 µM]
COC(=O)CSc1nnnn1-c1cccc2ccccc12,3%,?,-26%,-12%,15%,-3%[10 µM]
O=C(NC(=S)Nc1cccc2ncccc12)c1cccs1,-3%,?,/,23%,2%,-59%
CCCCn1cnc2c(sc3nc4c(cc32)CSC(C)(C)C4)c1=O,0%,1.1µM*,-17%,2%,15%,-9%[10 µM]
CC(C)c1ccc(N(C(=O)c2csnn2)C(C(=O)NC(C)(C)C)c2cccnc2)cc1 (stereo not drawn),2%,0.71µM*,/,16%,-5%,-8%
COC(=O)C1=C(C(=O)OC)C(c2ccccc2O)c2sc(=O)[nH]c2S1 (stereo not drawn),?,?,22µM*,26%,4%,11%[10 µM]
CCCCCCn1c(CN2CCN(C(=O)c3ccco3)CC2)nc2c1c(=O)n(C)c(=O)n2C,-5%,1.3µM*,-17%,-7%,-3%,5%
O=C(OCC#CCSc1nnc(-c2cccc3ccccc23)o1)c1cccs1,?,?,?,-2%,?,-38%
O=C(CN1CCN(C(=O)N2CCOCC2)CC1)Nc1ccc(Br)cc1,3%,18µM*,-7%,4%,1%,-10%
COc1ccc(CNC(=O)CN2C(=O)C3C4C=CC(C4)C3C2=O)cc1 (stereo not drawn),-12%,?,/,11%,-6%,-21%
Cc1cc([N+](=O)[O-])ccc1NC(=O)c1ccco1,6%,16µM*,/,18%[9.22 µM],11%,19%[10 µM]
Cc1cc2n(n1)SC(Nc1ccccc1)N2 (stereo not drawn),2%,25µM*,-15%,19%,0%,-11%
CC(C)CN1CC(C(=O)O)CC1=O (stereo not drawn),2%,4%,/,6%[9.22 µM],1%,26%[10 µM]
CC1(C)CC(=O)C(N=Nc2cc(Cl)c(Cl)c(Cl)c2)=C(O)C1,0%,5µM*,-8%,18%,-9%,-5%[10 µM]
CCOC(=O)c1c(C)n(-c2ccc(C)cc2)c2c(CC(C)=O)c(Br)c(OC)c(O)c12,-3%,7%,-4%,-3%,2%,-46%
CC(=O)N1CCC2(CC1)CCN(C(=O)Nc1cccc(F)c1)CC2,/,13µM*,-9%,/,/,18%
COc1ccc(C(=O)NC(=S)Nc2ccccc2N2CCCCC2)cc1[N+](=O)[O-],-1%,?,-16%,-14%,6%,5%[10 µM]
Cc1ccc(S(=O)(=O)/N=C2/NC(=O)/C(=C/c3cccnc3)S2)cc1,1%,3%,20µM*,21%,3%,-29%
C=CCN1C(=O)/C(=c2\sc3nc(=O)c(Cc4ccccc4)nn3c2=O)c2ccccc21,-12%,3.5µM*,/,17%[9.22 µM],-17%,25%[10 µM]
OCC1OC([S-])[C@H](O)C(O)C1O.[Au+] (stereo partly drawn),?,?,-25%,17%,9%,2%
COc1ccc(CN(C)CC(=O)Nc2sc3c(c2C#N)CCC3)cc1OC,-16%,14µM*,/,-26%,-13%,3%[10 µM]
COc1cc(/C=N/NC(=O)c2ccc(O)cc2)ccc1Oc1ccc([N+](=O)[O-])cn1,2%,18%,22µM*,-5%,-4%,3%[10 µM]
